An excerpt weighted towards active compounds, which were near 5.2% of everything screened.
Vif imaging = HIV Vif self-association inhibitors, primary screen, imaging, HEK293T, single point; HEK293T cells, Vif self-association by quenched fluorescence, 24 h; inhibition, % at 7.49 µM; hit rate 0.35% among 340,000; in the data active means inhibition above about 50%, passing the limit was not always enough
esBAF inh = Bmi1 luciferase reporter increase in mESCs, primary screen, esBAF inhibitor project, mouse ES cells, Bmi1 luciferase knock-in, single point; 24 h; 100% = twice the neutral-well signal; reporter increase, % at 12.5 µM; hit rate 2% among 350,000; in the data active means activation above about 40%;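 further: 0% = median of the plate's neutral control wells and 100% = double that signal; a rise in the Bmi1 reporter signal indicates esBAF inhibition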
SKN-1 inh = suppressors of acrylamide-induced Pgst-4::GFP reporter in worms, primary screen, SKN-1 inhibitor project, whole organism, uHTS, GFP/RFP fluorescence ratio, strain VP596; AID 624304, 2012; inhibition, % at 21.8 µM; C. elegans VP596 Pgst-4::GFP/RFP ratio, 24 h; hit rate 0.49% among 360,000;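 active means interference check ratio from 0.5 to 1.5 plus GFP to RFP signal ratio inhibition reaching or exceeding a fixed threshold, cut at about 30% in these data, passing the limit was not always enough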
NR3A LBD binder = binders of NR3A ligand-binding domain, primary screen, biophysical, differential scanning fluorimetry, uHTS | Glutamate receptor ionotropic, NMDA 3A (GRIN3A) ligand-binding domain | NR3A LBD differential scanning fluorimetry, Tm shift; 0% = protein alone, 100% = glycine-bound protein | Tm shift relative to glycine control, % at 25 µM | hit rate 2.5% among 340,000 | AID 1259313, 2017;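 active means melting temperature shift of at least 10% of the positive control shift, at one fixed dose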
SMARCA2 activ = SMARCA2 (BRM) function activators, primary screen, cell-based, luminescence, high throughput. MG213 cells, MMTV-luciferase reporter, dexamethasone, overnight. activation, % at 9.1 µM. hit rate 1% among 370,000. AID 652017, 2013; in the data active means activation above about 7.8%;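 further: 0% = vehicle wells and 100% = reference activator wells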
NadD inh = inhibitors of S. aureus NadD, primary screen, biochemical, colorimetric, uHTS. hit rate 0.78% among 360,000. inhibition, % at 20 µM. AID 602399, 2012. purified NadD enzyme, colorimetric absorbance read-out. Nicotinate-nucleotide adenylyltransferase NadD (Staphylococcus aureus N315); in the data active means inhibition above about 26%
SMARCA2 act conf = SMARCA2 (BRM) function activators, confirmation, cell-based, luminescence, triplicate | hit rate 30% among 3,500 | activation, % at 9.1 µM | MG213 cells, MMTV-luciferase with dexamethasone, overnight; MG213 cells expressing E1A, Rb sequestered; DMSO wells 0%, reference activator 100% | shares compounds with SMARCA2 activ;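 active means activation above its plate's cutoff, the mean activation of tested wells plus 3 SD, cut at about 7.9% in these data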
GAL4-VP16 Luc = GAL4-VP16 luciferase reporter activation, counter-screen for SMARCA2 (BRM) activator project, cell-based, pG5luc, luminescence, high throughput | shares compounds with SMARCA2 activ | HEK293 GAL4-VP16 pG5luc reporter; scaled: DMSO wells 0%, SAHA wells 100% | activation, % at 9.1 µM | hit rate 41% among 3,500 | AID 686939, 2013;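 active means activation above the solvent-only control well mean plus 3 SD, averaged across control plates, cut at about 5.2% in these data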
* hit, by the source's call; . = no result given.

SMILES | Vif imaging | esBAF inh | SKN-1 inh | NR3A LBD binder | SMARCA2 activ | NadD inh | SMARCA2 act conf | GAL4-VP16 Luc
CN(C)CCN(C(=O)c1ccco1)c1nc2cc3c(cc2s1)OCCO3 | 4 | . | 7 | -5 | 9.7* | -7 | 2 | 4
COc1cccc(S(=O)(=O)Nc2ccc3c(c2)[C@@H]2C[C@H](CC(=O)NCc4cccc(F)c4)O[C@H](CO)[C@@H]2O3)c1 | . | 0 | . | . | . | . | . | .
COc1ccc(CCNc2ncccc2C#N)cc1OC | -2 | 54* | 6 | -2 | 10* | -10 | 7 | 9.6*
COCC(C)NC(=O)c1noc2c1CCc1cc(OC)ccc1-2 (centres undefined) | -6 | . | 2 | 0 | 9.7* | -1 | 3 | 11*
Cc1noc(C)c1S(=O)(=O)N(C)C[C@H]1Oc2c(NC(=O)c3cnccn3)cccc2C(=O)N([C@@H](C)CO)C[C@H]1C | . | -6 | . | . | . | . | . | .
O=C(CCn1c(=O)sc2ccccc21)Nc1nccs1 | -9 | 34 | -10 | -1 | 8.3* | -1 | 4 | 7.7*
O=C(Oc1cccc(-c2cnc3ccccc3n2)c1)c1ccco1 | -4 | 15 | -4 | -1 | 10* | -6 | 8.7* | 13*
C[C@@H]1CCCCO[C@@H](CN(C)C(=O)C2CCCCC2)[C@@H](C)CN([C@H](C)CO)C(=O)c2cc(NC(=O)CCCN(C)C)ccc2O1 | . | 3 | . | . | . | . | . | .
Cc1ccc2c(Cl)cc(Cl)c(O)c2n1 | 20 | -22 | 6 | 0 | 10* | 8 | -16 | 11*
CCOC(=O)N/N=C/c1c(C)nn(-c2cccc(C(F)(F)F)c2)c1Cl | 0 | . | 8 | -4 | -2 | -6 | . | .
C[C@@H]1CN([C@H](C)CO)C(=O)c2cccc(NC(=O)C3CCOCC3)c2O[C@H]1CN(C)CC1CC1 | . | 1 | . | . | . | . | . | .
Oc1ccc(-c2csc(-c3cccnc3)n2)c(O)c1 | 26 | . | 3 | 3 | 8.2* | -4 | 13* | 12*
Oc1ccc(NC(=S)Nc2ccccc2)cc1 | -1 | . | 8 | -1 | -1 | -3 | . | .
C[C@H](CO)N1C[C@H](C)[C@H](CN(C)S(=O)(=O)c2cn(C)cn2)Oc2ccc(NS(=O)(=O)c3cn(C)cn3)cc2C1=O | . | -4 | . | . | . | . | . | .
C[C@H](CO)N1C[C@H](C)[C@H](CN(C)C(=O)Cc2ccccc2)OCCCC[C@H](C)Oc2ccc(NC(=O)Nc3ccccc3)cc2C1=O | . | 7 | . | . | . | . | . | .
CC1=C/C(=N\NC(=S)Nc2cccnc2)CC(C)(C)C1 | 0 | 1 | 0 | 1 | 8.1* | -3 | -12 | 21*
COc1cccc2oc3ccc(C#Cc4ccccn4)cc3c(=O)c12 | 4 | 1 | 21 | 2 | 10* | 4 | 3 | 10*
O=C(Nc1ccc2nc3n(c(=O)c2c1)CCCCC3)c1ccccn1 | -6 | -24 | 0 | 3 | 8.2* | -2 | 3 | 10*
COc1cccc(C(=O)Nc2cccc(-c3ccc(N4CCOCC4)nn3)c2)c1OC | -11 | 20 | -5 | 1 | 12* | -4 | 11* | 15*
O=C(CNCc1cccc2ccccc12)Nc1ccccc1[N+](=O)[O-] | 0 | . | -3 | 0 | 9.7* | -4 | -2 | 0
CCCCCCc1ccc(-c2ccc(C#N)cc2)cc1 | . | . | . | . | 5 | . | . | .
CCOc1cc(/C=N/O)ccc1OS(=O)(=O)c1ccc(C)cc1 | -13 | 6 | -8 | -6 | -4 | -26 | . | .
CCNC(=O)Nc1ccc2c(c1)C(=O)N(C)[C@@H]1CC[C@@H](CC(=O)NC3CCCCC3)O[C@@H]1CO2 | . | -3 | . | . | . | . | . | .
CO[C@@H]1CN(C)C(=O)c2ccc(NC(=O)Nc3ccccc3)cc2OC[C@H](C)N(C(=O)CN(C)C)C[C@@H]1C | . | 1 | . | . | . | . | . | .
COCC(=O)N1[C@@H](CO)[C@@H]2c3ccccc3N(C(=O)Nc3ccccc3F)C[C@@H]21 | . | 4 | . | . | . | . | . | .
SMILES | Vif imaging | esBAF inh | SKN-1 inh | NR3A LBD binder | SMARCA2 activ | NadD inh | SMARCA2 act conf | GAL4-VP16 Luc
Cc1ccc(C(C#N)=Cc2ccc3c(c2)OCO3)cc1 | 1 | . | 22 | . | 14* | 7 | 2 | 11*
C[C@@H]1CN([C@@H](C)CO)C(=O)c2cc(NS(=O)(=O)c3cn(C)cn3)ccc2O[C@@H]1CN(C)S(=O)(=O)c1cn(C)cn1 | . | -1 | . | . | . | . | . | .
CCCS(=O)(=O)NC(=O)C1(C)CCN(C(=O)c2nc(C)oc2C)C1 (centres undefined) | 9 | 3 | -3 | . | 8.0* | 1 | 0 | 1
O=C1c2cccc3c(N4CCCCC4)ccc(c23)C(=O)N1CCO | . | 72* | -20 | 2 | 8.5* | -3 | 7.8* | 8.6*
COc1cccc(C(=O)Nc2ccc3c(c2)OC[C@@H](C)N(C(C)=O)C[C@@H](C)[C@@H](OC)CN(C)C3=O)c1 | . | -4 | . | . | . | . | . | .
O=c1cc(-c2ccccc2F)oc2ccccc12 | 2 | 58* | -7 | 1 | 13* | -2 | 6 | 7.7*
Cc1cc(Cl)c2oc(C(=O)N3CCN(c4cccc(C)n4)CC3)c(C)c2c1 | -4 | 74* | 26 | -1 | 11* | 1 | 7 | 15*
O=C(COC(=O)c1cc[n+]([O-])cc1)Nc1ccccc1Cl | -2 | . | -3 | -2 | 11* | -1 | -1 | -1
CCOC(=O)/C(C#N)=C/c1c(N2CCN(c3ccccc3)CC2)nc2ccccn2c1=O | 9 | 21 | -11 | -6 | 9.9* | -5 | 7 | 4
O=C(O)C(=O)/C(=C\c1cccc2ccccc12)c1ccc2ccccc2n1 | 6 | . | -14 | -14 | 0 | 22 | . | .
COc1ccc2cc(C#N)c(SCC(=O)Nc3nonc3C)nc2c1 | 2 | 40 | 10 | -4 | 3 | 1 | . | .
O=C(/C=C/c1ccc(Cl)cc1Cl)NCc1ccncc1 | -4 | 9 | 4 | 0 | 4 | 4 | . | .
CC(=O)N1c2ccccc2N=C(c2ccc3c(c2)OCO3)C1C(=O)NCc1ccccc1 (centres undefined) | . | . | 8 | . | 11* | . | 6 | 1
C[C@H](CO)N1C[C@H](C)[C@@H](CN(C)C(=O)CCC(F)(F)F)OCCCC[C@H](C)Oc2ccc(NC(=O)NC3CCCCC3)cc2C1=O | . | 0 | . | . | . | . | . | .
